Source: PubChem BioAssay (National Center for Advancing Translational Sciences (NCATS))
Giardia FBPA inh: blocks Giardia fructose-bisphosphate aldolase activity. A8B2U2. purified Giardia FBPA. Potency, µM (doses to about 59.6 µM), for the others: top-dose activity, negative = inhibition, usual class: inhibitors. hit rate 0.71% among 290,000; note: potency is the fitted concentration of half-maximal effect; % is set by controls: 0 for no effect and ±100 for the full control effect; nearly all actives have a fitted effect of over 55% in size
Target sequence (A8B2U2 whole entry, looked up): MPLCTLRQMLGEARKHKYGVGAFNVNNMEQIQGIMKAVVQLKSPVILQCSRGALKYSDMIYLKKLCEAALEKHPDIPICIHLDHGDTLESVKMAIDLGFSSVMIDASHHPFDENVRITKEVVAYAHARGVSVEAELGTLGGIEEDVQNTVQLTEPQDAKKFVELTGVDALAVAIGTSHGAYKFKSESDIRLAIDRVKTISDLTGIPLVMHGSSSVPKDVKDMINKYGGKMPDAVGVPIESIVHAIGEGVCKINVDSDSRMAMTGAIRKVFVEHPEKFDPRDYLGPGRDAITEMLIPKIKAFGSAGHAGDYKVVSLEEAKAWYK
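Giardia FBPA (40 nM reagent) was preincubated 10 min at RT with compound (up to 57.5 uM final), then substrate plus GAPDH/TPI/NAD/arsenate coupling system with diaphorase/resazurin was added; resorufin fluorescence (525/598 nm) was read after 20 min.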
CHX counter: counter-screen for Shiga toxin inhibitors: cycloheximide protein synthesis inhibition | hit rate 12% among 300,000 | cell reporter, cycloheximide protein synthesis inhibition counterscreen | max response, %; in the data active = max response mostly above about 13%, no sharp cut-off; inactive = mostly below about 14%; note: read at 38.3 µM for the half of the compounds with a filed dose; 0% is about no effect
Pf growth 48h: inhibits P. falciparum growth in the first generation, 48 h. P. falciparum luciferase growth in erythrocytes, 48 h. Potency, µM (titrated, usually from 28.7 µM), for inactives: at the highest dose activity change, negative = inhibition, usual class: inhibitors. hit rate 5.9% among 310,000. AID 504832; note: potency is the fitted concentration of half-maximal effect; % is set by controls: 0 for no effect and ±100 for the full control effect
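In quantitative HTS format, infected erythrocytes bearing luciferase-reporter parasites were treated for a single generation at 37 C. Luminescence after adding detection reagent served as the growth measure.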
Shiga toxin inh: Shiga toxin inhibition | Vero cells, Shiga toxin protein synthesis inhibition reporter | hit rate 9.2% among 290,000 | inhibition, % at 38.7 µM; in the data active = inhibition mostly above about 28%, no sharp cut-off; inactive = mostly below about 43%; note: 0% is about no effect
Pf growth 96h: inhibits malaria parasite growth, 96 h; P. falciparum luciferase reporter growth, 96 h; hit rate 6.9% among 320,000; AID 504834; Potency, µM (series often up to 28.7 µM), inactives show at the top dose activity change, negative = inhibition, most hits filed as inhibitors; note: potency is the fitted concentration of half-maximal effect; % is set by controls: 0 for no effect and ±100 for the full control effect
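Infected RBCs, 2% Hct / 0.05% parasitemia final; luciferase-reporter P. falciparum; cpd 96 h, 37 C, 5% CO2; luciferase detection reagent; luminescence.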
NS1 function inh: influenza NS1 inhibition; Potency, µM (titrated, usually from 46.1 µM), for inactives: top-dose activity, positive = more growth; hit rate 0.4% among 270,000; AID 2326; calls by dose curve; note: potency is the fitted concentration of half-maximal effect; actives are rising curves; nearly all actives have a fitted effect of over 50% in size
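Read-out: OD600 growth recovery of NS1-expressing budding yeast. Cells grown overnight at 30C in -URA glucose medium, washed, resuspended and diluted 1:100 in 2% galactose assay medium, pH 6.0. Same strain lacking NS1 served as positive control.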
Starred values were filed as active, the others as inactive; ? = inconclusive; nt = not tested or not shown; [ ] = dose if it differs, or a comment. Compounds with a hit are over-represented: about 21% of the library has one in this group of screens. Unless noted, calls come from the whole dose curve; as a rule, active = well fitted curve in the direction sought with a large enough effect; inconclusive = small, poorly fitted or top-dose-only effect, or another doubt; inactive = no such curve, though single readings can be large; an effect the other way counts as inactive or inconclusive.

SMILES	Giardia FBPA inh	CHX counter	Pf growth 48h	Shiga toxin inh	Pf growth 96h	NS1 function inh
Cc1ccc(OCCCn2c(=O)sc3ccccc32)cc1	nt	24*	?	19	1%	-28%
CC(Nc1cc(N2CCCC2)ccc1[N+](=O)[O-])c1ccccc1 (configuration not stated)	-3%	-3	13µM*	30	?	4%
COC(=O)c1ccc(C(=O)OC)c(NC2=NS(=O)(=O)c3ccccc32)c1	6%	-2	12%	-7	nt	9%
COC(=O)c1ccc(CNC(=O)COC(=O)COc2ccc(OC)cc2)cc1	-1%	-6	-7%	19	133%	3%
OCC1(Cc2ccccc2)CCCN(Cc2c[nH]c3ccccc23)C1 (configuration not stated)	2%	-2	-10%	-2	?	2%
COc1ccc(C(=O)NCCc2ccccc2)cc1[N+](=O)[O-]	2%	32*	45%	50*	18%	-7%
S=C(Nc1ccccc1)N1CCn2c1nc1ccccc12	11%	0	5%	-12	2.6µM*	-1%
Cc1cc(C)c2cccc(NC(=S)NC(=O)c3ccccc3)c2n1	-15%	11	10µM*	-5	1.9µM*	-1%
O=C1CCN(S(=O)(=O)c2ccccc2)CCN1CCOCc1cccc(F)c1	7%	-2	7%	7	-3%	4%
CCOc1cc(C(=O)NN=C2CCCC2)cc(OCC)c1OCC	1%	-2	59%	-10	?	10%
CCOc1cc(CNc2ccc(N3CCOCC3)cc2)cc(Br)c1OCC	-14%	-3	?	-12	?	7%
COc1ccc(-c2nc3ccccc3s2)cc1NC(C)=O	-2%	35*	85%	100*	0%	-8%
CC(=O)c1ccc(NC(=S)NC(=O)/C=C/c2ccc(F)cc2)cc1	16%	20*	1%	26	?	7%
O=C(CCc1nnc(Cc2cccc(C(F)(F)F)c2)o1)NCC(F)(F)F	4%	1	9%	16	?	3%
CC(CCc1ccccc1)NC(=O)CSc1ccccc1 (configuration not stated)	4%	12	-19%	15	13µM*	-11%
Cc1ccc([N+](=O)[O-])cc1NC(=O)C(C)NS(=O)(=O)c1ccc(F)cc1 (configuration not stated)	8%	9	-17%	-17	14%	3%
CCOc1cc(/C=N/NC(=O)c2cccs2)cc([N+](=O)[O-])c1O	-10%	45*	-1%	49*	-28%	-5%
CCCCCCC(=O)N1CCC(c2nc3c(nnn3Cc3ccccc3Cl)c(=O)[nH]2)CC1	-5%	2	13µM*	-8	?	-25%
O=C(NC(=S)Nc1ccccc1O)c1ccc(-c2ccc(Cl)cc2)o1	-2%	-2	7%	-4	0%	-47%
CC(C)CC1NC(=O)N(CC(=O)Nc2cccc(Br)c2)C1=O (configuration not stated)	nt	nt	-29%	nt	13%	nt
Cc1ccc(CSc2nnc(SCC(=O)N/N=C/C=C/c3ccccc3[N+](=O)[O-])s2)cc1	7%	21*	198%	48*	111%	-13%
COc1ccc2cc(C(=O)N3CCC(Cc4ccccc4)CC3)[nH]c2c1	2%	17	24%	28	27%	-1%
O=C(c1ccco1)N1CCN(S(=O)(=O)c2ccc3c(c2)CCN3C(=O)C2CCC2)CC1	8%	-3	13µM*	0	-6%	-9%
CN(C)CCSc1nnc2sc3ccccc3n12	6%	11	9%	25	41%	-1%
CCN(CC)C(=O)Nc1ccc(OC[C@H](O)CNC(C)(C)C)c(C(C)=O)c1	nt	nt	-18%	nt	-30%	nt
SMILES	Giardia FBPA inh	CHX counter	Pf growth 48h	Shiga toxin inh	Pf growth 96h	NS1 function inh
C=CCn1c(SCC#N)nnc1-c1ccc2ncccc2c1	5%	1	?	-8	?	5%
COc1ccc(NS(=O)(=O)c2cccc(C(=O)NCCCn3ccnc3)c2)cc1	nt	nt	28%	nt	-22%	nt
Clc1cccc(SC2CCNCC2)n1	8%	nt	-1%	nt	4.3µM*	nt
COc1ccc(N2CCN(Cc3cc(=O)oc4cc(C)c(Cl)cc34)CC2)cc1	3%	-3	-5%	-5	37%	-6%
C=CCSc1nc2c(cnn2-c2ccccc2)c(=O)n1N	-5%	53*	173%	63*	221%	-40%
COc1nc(Nc2nc3ccccc3c(=O)[nH]2)nc2ccc(C)cc12	-1%	2	2.6µM*	-8	?	-6%
Cc1ccc(C(=O)CCC2CCCCC2=O)cc1 (configuration not stated)	2%	33*	nt	101*	140%	6%
Cc1cccc(N=Cc2c(O)n(C)c(=O)n(C)c2=O)c1	10%	9	-1%	25*	112%	20%
COC(=O)Cn1c(=N)n(CCN2CCCCC2)c2ccccc21	-7%	-4	9%	-10	12%	-7%
CC1CCCC(C)N1C(=O)COC(=O)Cc1ccc(F)cc1 (configuration not stated)	7%	4	-17%	-3	1%	-6%
CC(/C=C/c1ccccc1)=N\Nc1ccccc1[N+](=O)[O-]	-1%	32*	97%	89*	-26%	nt
O=C(c1cc(-c2ccccc2)on1)N1CCCC1	2%	30*	308%	149*	nt	5%
Fc1ccc(-c2nnc(-c3ccc(F)cc3)o2)cc1	13%	28*	100%	26	?	1%
O=C1CCS/C(=N\N=C\c2ccc(Cl)cc2Cl)N1	0%	16*	-3%	24	-6%	0%
Cn1c(=O)c2c(nc(SCC(=O)NCc3ccc4c(c3)OCO4)n2Cc2ccccc2)n(C)c1=O	-1%	1	4%	0	-13%	4%
CCOC(=O)c1sc(NC(=O)c2cccc(S(=O)(=O)N3c4ccccc4CC3C)c2)cc1C (configuration not stated)	4%	12	2.9µM*	8	?	22%
O=C(NC1CCCCCCC1)c1ccccc1-c1ccccc1	3%	-6	?	-14	-21%	-9%
O=C(Cc1ccccc1)NCC(=O)N/N=C/c1ccc(C(=O)O)cc1	nt	5	1%	-1	-12%	0%
C#CC(C)OC(=O)Nc1cccc(Cl)c1 (configuration not stated)	-12%	32*	nt	41*	nt	nt
COc1cccc(NC(=O)Nc2cc(C)on2)c1	4%	23*	32%	nt	-28%	-29%
O=C(NCCc1ccccc1)C1CCC(CNc2c(N3CCCCC3)c(=O)c2=O)CC1 (configuration not stated)	4%	-3	-21%	-5	12µM*	-1%
